The nature of experiment [1]: qHTS Assay for Inhibitors of Fructose-1,6-bisphosphate Aldolase from Giardia Lamblia: Mammalian cellular toxicity (AID 2786).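 Further: compound exposure lasted 48 h before reading; nearly all actives have a fitted effect of over 60% in size.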 In short, it runs like this:
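Mammalian cytotoxicity surrogate: Chinese hamster ovary cells exposed to compound for 48 h at 37 °C. Cellular ATP then measured with ATPlite reagent, 20 min incubation.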

Experiment [2] is described as follows: qHTS Assay for Inhibitors of Fructose-1,6-bisphosphate Aldolase from Giardia Lamblia: Coupling assay counterscreen confirmation (AID 2795). Further: nearly all actives have a fitted effect of over 55% in size. The method, boiled down: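 Counterscreen, no aldolase: coupling enzyme reagent + cpd (up to 57.5 uM final), 10 min RT; add substrate + coupling system + AmpLite Red, 20 min RT; fluorescence ex 525/em 598 nm.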
Experiment [3] in a line: qHTS Assay for Inhibitors of Fructose-1,6-bisphosphate Aldolase from Giardia Lamblia: Giardia lamblia growth inhibition (AID 2785). Further: nearly all actives have a fitted effect of over 70% in size. Further: potency means the concentration at half of the fitted maximal effect. The method, boiled down: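 Whole-parasite growth test: Giardia WB trophozoites in TYI-S-33 (pH 7.0), 100 per well, incubated 48 h at 37C with compound. ATP content was read by ATPlite luminescence.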
For experiment [4], the target named is DNA repair nuclease/redox regulator APEX1 (Homo sapiens) (UniProt P27695). In words: Confirmation qHTS Assay for Inhibitors of the Human Apurinic/apyrimidinic Endonuclease 1 (APE1) (AID 2572). Further: nearly all actives have a fitted effect of over 30% in size. Further: potency means the concentration at half of the fitted maximal effect. In short, it runs like this:
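Double-stranded THF abasic-site substrate (50 nM final), 5'-TAMRA/3'-BHQ-2; APE1 incision raises fluorescence. Enzyme preincubated with compound 15 min at room temperature before substrate; kinetic read Ex 525/Em 598 nm, signal difference between third and first reads.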
In general terms: Quantitative high-throughput screening tests each substance at several concentrations.

Experiment [5] concerns the target Endonuclease 4 (Escherichia coli (strain K12)) (UniProt P0A6C1). Kind of experiment: Counterscreen for APE1 Inhibitors: qHTS Assay for Inhibitors of Endonuclease IV (AID 2565). In short, it runs like this: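 Incision of a double-stranded 50 nM TAMRA/BHQ-2 abasic substrate was followed kinetically (525/598 nm, reads every 60 s) after 15 min enzyme–compound preincubation with 2 nM EndoIV in pH 7.5 Tris buffer with MgCl2, DTT and Tween-20; concentration-response format.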

The target in experiment [6] is DNA repair nuclease/redox regulator APEX1 (Homo sapiens) (UniProt P27695). Kind of experiment: qHTS FP-Based Assay for Inhibitors of the Human Apurinic/apyrimidinic Endonuclease 1 (APE1) (AID 2573).
Experiment [7] addresses DNA polymerase iota (Homo sapiens) (UniProt Q9UNA4). In words: qHTS for Inhibitors of Polymerase Iota: Confirmatory Assay for Cherry-picked Compounds (AID 720496). Further: potency means the concentration at half of the fitted maximal effect. The following applies: Pol iota primer extension, TAMRA/BHQ fluorescence. The method, boiled down:
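Extension of a quenched TAMRA-reporter/BHQ-2-template DNA substrate (50 nM) by 10 nM Pol iota after 15 min compound preincubation. Strand-displacement fluorescence (525/598 nm) was read kinetically at 0 and 10 min. Buffer-only wells served as negative control.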

Experiment [8] deals with Bifunctional 3'-5' exonuclease/ATP-dependent helicase WRN (Homo sapiens) (UniProt Q14191). In words: qHTS for Inhibitors of WRN Helicase: Confirmatory Assay for Cherry-picked Compounds. (AID 720497). Further: potency means the concentration at half of the fitted maximal effect; nearly all actives have a fitted effect of over 65% in size. To be noted: WRN helicase DNA unwinding, fluorescence kinetic. The method, boiled down: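 Kinetic fluorescence helicase read-out (525 nm excitation, 598 nm emission) on a forked duplex substrate at 100 nM with 2 mM ATP. Enzyme: 20 nM WRN, exposed to compound for 15 min at room temperature. Responses normalized to buffer-only and positive-control wells.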

A short description of experiment [9]: qHTS for Inhibitors of WRN Helicase: Thiazole Orange DNA Binding Counterscreen (AID 720499).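 Further: drop in dye fluorescence marks compound binding to DNA; nearly all actives have a fitted effect of over 60% in size.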 The method, boiled down:
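Mixture of 100 nM thiazole orange and 50 nM unlabeled DNA exposed to compound 15 min at room temperature. Dye displacement monitored by 480/530 nm fluorescence, identifying nonspecific DNA binders.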

The target of experiment [10] is DNA polymerase eta (Homo sapiens) (UniProt Q9Y253). Kind of experiment: qHTS for Inhibitors of Polymerase Eta: Confirmatory Assay for Cherry-picked Compounds (AID 720502). Further: potency means the concentration at half of the fitted maximal effect. The following applies: Pol eta primer extension, TAMRA/BHQ fluorescence, 10 min. The method, boiled down: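 10 nM Pol eta + cpd, 15 min RT; start w/ 50 nM final primer/TAMRA-reporter/BHQ-2-template substrate; kinetic read 0 and 10 min, ex 525/em 598 nm. Buffer-only wells = negative control.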

Experiment [11] concerns the target RecQ-like DNA helicase BLM (Homo sapiens) (UniProt P54132). In words: qHTS for Inhibitors of WRN Helicase: BLM Helicase Counterscreen for WRN Inhibitors (AID 720503). Further: potency means the concentration at half of the fitted maximal effect; nearly all actives have a fitted effect of over 60% in size. The following applies: Recombinant BLM helicase DNA unwinding, red fluorescence. In short, it runs like this:
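Reactions were started with 100 nM DNA substrate and 2 mM ATP (final) after compound and 1 nM BLM stood 15 min at room temperature in Tris-HCl pH 8.0 buffer with NaCl, MgCl2, DTT and Tween-20. Two red-fluorescence reads 15 min apart were normalized against DMSO and no-enzyme wells.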

Experiment [12] concerns the target Fructose-bisphosphate aldolase (Giardia intestinalis (strain ATCC 50803 / WB clone C6)) (UniProt A8B2U2). Kind of experiment: qHTS Assay for Inhibitors of Fructose-1,6-bisphosphate Aldolase from Giardia Lamblia: Primary screen confirmation (AID 2787).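 Further: aldolase product measured through coupled diaphorase step turning resazurin into fluorescent resorufin; series mostly up to about 58 µM; nearly all actives have a fitted effect of over 45% in size.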 In short, it runs like this: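 FBPA (40 nM in enzyme reagent, with 30 uM ZnCl2) was preincubated 10 min at RT with compound up to 57.5 uM final. Substrate plus coupled detection system was then added, and fluorescence (525/598 nm) was read after 20 min at RT.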

In experiment [13] the target is Fructose-bisphosphate aldolase A (Oryctolagus cuniculus) (UniProt P00883). Kind of experiment: qHTS Assay for Inhibitors of Fructose-1,6-bisphosphate Aldolase from Giardia Lamblia: Rabbit FBPA Selectivity (AID 2794). Further: nearly all actives have a fitted effect of over 60% in size. The method, boiled down: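 To triage Class I aldolase inhibitors, rabbit FBPA activity is followed through a glyceraldehyde-3-phosphate-linked enzyme cascade feeding AmpLite Red. Compounds (up to 57.5 uM final) sit 10 min with coupling enzymes before substrate; fluorescence is read 20 min later.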

The list shows a part of the results. Where a call stands in place of a potency, no number is given. Records with an inconclusive call do not appear. Values without a mark were called inactive. Active and inactive are the calls of the source. The call rests on the fitted dose curve; in most records, active means well fitted curve in the direction sought with a large enough effect; inconclusive means small, poorly fitted or top-dose-only effect, or another doubt; inactive means no such curve, though single readings can be large; an effect the other way counts as inactive or inconclusive.

Sequence of Fructose-bisphosphate aldolase (Giardia intestinalis (strain ATCC 50803 / WB clone C6)) (A8B2U2 whole entry, looked up): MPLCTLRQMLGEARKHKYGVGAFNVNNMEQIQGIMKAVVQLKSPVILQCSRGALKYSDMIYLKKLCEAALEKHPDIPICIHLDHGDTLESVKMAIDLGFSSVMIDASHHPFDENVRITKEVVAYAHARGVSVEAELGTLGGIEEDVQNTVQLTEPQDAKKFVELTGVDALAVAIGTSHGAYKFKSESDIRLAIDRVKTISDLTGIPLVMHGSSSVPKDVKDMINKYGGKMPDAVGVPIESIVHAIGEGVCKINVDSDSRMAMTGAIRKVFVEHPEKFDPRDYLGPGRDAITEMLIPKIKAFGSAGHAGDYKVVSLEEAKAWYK
Sequence of DNA repair nuclease/redox regulator APEX1 (Homo sapiens) (P27695 whole entry, looked up): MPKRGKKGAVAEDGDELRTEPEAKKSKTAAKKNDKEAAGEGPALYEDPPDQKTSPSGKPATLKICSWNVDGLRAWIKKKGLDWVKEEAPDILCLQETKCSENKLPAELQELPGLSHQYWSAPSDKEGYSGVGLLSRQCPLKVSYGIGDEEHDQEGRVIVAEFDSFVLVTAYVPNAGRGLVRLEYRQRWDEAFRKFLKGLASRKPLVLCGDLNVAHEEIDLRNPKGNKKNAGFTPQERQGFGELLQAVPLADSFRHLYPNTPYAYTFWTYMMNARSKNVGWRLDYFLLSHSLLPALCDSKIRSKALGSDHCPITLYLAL
Sequence of Fructose-bisphosphate aldolase A (Oryctolagus cuniculus) (P00883 whole entry, looked up): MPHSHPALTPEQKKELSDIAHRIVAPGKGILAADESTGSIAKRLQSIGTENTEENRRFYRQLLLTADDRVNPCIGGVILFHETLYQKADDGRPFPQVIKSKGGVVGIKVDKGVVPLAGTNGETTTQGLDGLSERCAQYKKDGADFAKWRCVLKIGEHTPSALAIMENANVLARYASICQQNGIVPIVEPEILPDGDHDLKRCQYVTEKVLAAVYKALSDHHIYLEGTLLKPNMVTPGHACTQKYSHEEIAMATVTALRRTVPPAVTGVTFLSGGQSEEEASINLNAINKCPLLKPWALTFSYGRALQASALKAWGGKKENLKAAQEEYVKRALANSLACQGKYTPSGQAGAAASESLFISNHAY
Sequence of DNA polymerase eta (Homo sapiens) (Q9Y253 whole entry, looked up): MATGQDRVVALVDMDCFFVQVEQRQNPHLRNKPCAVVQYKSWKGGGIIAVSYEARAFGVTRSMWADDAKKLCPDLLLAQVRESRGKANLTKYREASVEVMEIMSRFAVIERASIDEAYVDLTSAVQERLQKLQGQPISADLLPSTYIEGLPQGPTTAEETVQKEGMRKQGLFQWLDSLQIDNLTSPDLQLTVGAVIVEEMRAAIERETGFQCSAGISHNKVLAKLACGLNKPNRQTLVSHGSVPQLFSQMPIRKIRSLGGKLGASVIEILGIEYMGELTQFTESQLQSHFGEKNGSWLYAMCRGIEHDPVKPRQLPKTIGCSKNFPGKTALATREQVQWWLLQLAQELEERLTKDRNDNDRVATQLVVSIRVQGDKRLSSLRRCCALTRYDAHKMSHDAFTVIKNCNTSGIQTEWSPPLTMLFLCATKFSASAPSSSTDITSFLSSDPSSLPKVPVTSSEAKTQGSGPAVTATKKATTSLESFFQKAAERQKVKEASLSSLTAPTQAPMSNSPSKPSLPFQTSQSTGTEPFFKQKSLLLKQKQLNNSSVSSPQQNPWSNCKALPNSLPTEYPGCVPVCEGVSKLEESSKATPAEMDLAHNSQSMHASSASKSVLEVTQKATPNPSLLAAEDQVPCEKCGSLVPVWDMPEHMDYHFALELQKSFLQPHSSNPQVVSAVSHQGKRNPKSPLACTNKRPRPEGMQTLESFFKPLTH
Sequence of DNA polymerase iota (Homo sapiens) (Q9UNA4 whole entry, looked up): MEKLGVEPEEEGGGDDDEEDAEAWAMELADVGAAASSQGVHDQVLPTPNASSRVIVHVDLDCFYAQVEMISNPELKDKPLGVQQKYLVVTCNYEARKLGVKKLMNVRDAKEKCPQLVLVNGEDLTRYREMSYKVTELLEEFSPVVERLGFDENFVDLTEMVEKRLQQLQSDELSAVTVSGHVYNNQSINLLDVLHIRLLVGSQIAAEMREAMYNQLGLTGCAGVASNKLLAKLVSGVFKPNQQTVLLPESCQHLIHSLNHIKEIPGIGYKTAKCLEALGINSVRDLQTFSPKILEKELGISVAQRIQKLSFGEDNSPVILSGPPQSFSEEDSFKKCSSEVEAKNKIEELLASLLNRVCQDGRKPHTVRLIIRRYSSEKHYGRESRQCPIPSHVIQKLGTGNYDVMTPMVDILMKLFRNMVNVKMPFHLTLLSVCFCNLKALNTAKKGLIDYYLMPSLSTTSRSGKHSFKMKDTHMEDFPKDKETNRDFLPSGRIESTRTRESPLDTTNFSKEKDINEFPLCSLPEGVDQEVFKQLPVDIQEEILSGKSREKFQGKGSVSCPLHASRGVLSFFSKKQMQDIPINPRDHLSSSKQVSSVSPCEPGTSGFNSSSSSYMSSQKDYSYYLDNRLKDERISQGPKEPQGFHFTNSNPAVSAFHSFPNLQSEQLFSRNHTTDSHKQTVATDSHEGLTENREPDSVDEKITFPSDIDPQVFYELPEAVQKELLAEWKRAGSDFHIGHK
Sequence of RecQ-like DNA helicase BLM (Homo sapiens) (P54132 whole entry, looked up): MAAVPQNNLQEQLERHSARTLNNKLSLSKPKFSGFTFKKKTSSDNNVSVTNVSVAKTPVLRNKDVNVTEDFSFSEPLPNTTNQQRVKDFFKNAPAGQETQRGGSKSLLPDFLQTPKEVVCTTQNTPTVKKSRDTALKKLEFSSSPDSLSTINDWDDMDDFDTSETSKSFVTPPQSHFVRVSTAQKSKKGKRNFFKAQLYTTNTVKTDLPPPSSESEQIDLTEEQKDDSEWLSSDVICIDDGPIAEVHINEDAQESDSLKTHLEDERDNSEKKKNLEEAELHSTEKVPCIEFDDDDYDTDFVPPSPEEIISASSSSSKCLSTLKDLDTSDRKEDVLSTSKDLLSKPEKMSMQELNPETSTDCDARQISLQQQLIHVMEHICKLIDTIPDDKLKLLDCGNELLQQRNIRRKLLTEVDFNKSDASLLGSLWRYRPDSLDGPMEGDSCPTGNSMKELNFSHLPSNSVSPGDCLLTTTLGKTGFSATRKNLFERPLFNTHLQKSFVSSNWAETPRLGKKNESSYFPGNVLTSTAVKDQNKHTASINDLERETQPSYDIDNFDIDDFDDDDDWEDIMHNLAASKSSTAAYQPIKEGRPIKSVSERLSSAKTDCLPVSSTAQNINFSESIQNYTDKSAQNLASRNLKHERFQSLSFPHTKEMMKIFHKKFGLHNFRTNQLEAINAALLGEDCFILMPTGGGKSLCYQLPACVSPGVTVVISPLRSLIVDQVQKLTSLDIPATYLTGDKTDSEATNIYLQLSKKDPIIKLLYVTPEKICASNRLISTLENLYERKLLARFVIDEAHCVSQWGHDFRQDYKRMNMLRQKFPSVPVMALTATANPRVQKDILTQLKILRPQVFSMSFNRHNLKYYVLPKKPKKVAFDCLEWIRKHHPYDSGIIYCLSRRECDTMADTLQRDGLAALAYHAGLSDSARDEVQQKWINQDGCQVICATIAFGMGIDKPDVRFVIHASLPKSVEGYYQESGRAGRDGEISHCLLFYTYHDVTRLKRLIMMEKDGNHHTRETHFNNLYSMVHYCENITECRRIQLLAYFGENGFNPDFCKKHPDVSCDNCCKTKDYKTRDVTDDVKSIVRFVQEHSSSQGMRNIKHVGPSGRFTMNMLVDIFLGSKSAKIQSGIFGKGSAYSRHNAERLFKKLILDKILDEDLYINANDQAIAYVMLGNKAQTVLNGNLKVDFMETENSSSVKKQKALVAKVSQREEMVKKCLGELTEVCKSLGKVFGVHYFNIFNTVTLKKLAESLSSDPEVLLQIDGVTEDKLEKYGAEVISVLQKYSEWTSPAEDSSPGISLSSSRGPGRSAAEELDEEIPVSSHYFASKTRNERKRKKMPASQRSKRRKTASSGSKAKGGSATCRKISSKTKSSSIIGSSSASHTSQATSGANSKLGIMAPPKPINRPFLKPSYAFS

With `CCN(CC(=O)NC(=O)NCc1ccccc1)Cc1nc2ccccc2c(=O)[nH]1`, the Potency result in experiment [1] was “inactive”.
With `O=C1CCCN1CCCNC(=S)Nc1ccc(F)c(Cl)c1`, the Potency result in experiment [1] is “inactive”. Also, the molecule was called inactive in experiment [2].
For `Cc1cc(C)n(-c2ccc(Cl)c(C(=O)O)n2)n1`, the Potency result in experiment [3] and in experiment [1] was “inactive” in each case. In addition, the call in experiment [2] was inactive.
With `COc1ccc(NC(=O)CSc2nc(NS(=O)(=O)c3ccc(C)cc3)cc(=O)[nH]2)cc1`, the Potency in experiment [4] is 39.8 µM (active).
Same read-out and setting: the entry for `CC(=O)NS(=O)(=O)c1ccc(NC(=O)C2C3C=CC(C3)C2C(=O)O)cc1` (stereo not given) is “inactive”.
Take `N#Cc1ccccc1CN1C(=O)S/C(=C/c2cccn2-c2cccc(C(=O)O)c2)C1=O`: the molecule was called inactive in [5] and in experiment [9]. The Potency in experiment [4] was 14.1 µM (active); in experiment [7], 67 µM (active); in experiment [8], 21.5 µM (active); in [10] it was 60.1 µM (active); in experiment [11], 17.1 µM (active). Besides, the Potency entry in experiment [6] is “inactive”.
`O=C(CN1CCN(S(=O)(=O)/C=C/c2ccccc2)CC1)NC(=O)NCc1ccco1`: in [5], the result was inactive.
Same read-out and setting: the entry for `O=C(Cc1ccc(S(=O)(=O)N2CCOCC2)s1)NCCC(c1ccccc1)c1ccccc1` is “inactive”.
Regarding `Cc1cc(C)nc(N/N=C/c2ccc([N+](=O)[O-])o2)n1`, the Potency in experiment [3] is 3.16 µM (active). For the same molecule, in experiment [2], the molecule was called inactive.
`CCOCN(C(=O)Cn1c(C(C)O)nc2ccccc21)c1c(C)cccc1CC` (stereo not given): the Potency result in experiment [4] was “inactive”.
As to `OCCN1CCN(C(=S)c2ccc(-c3ccccc3)cc2)CC1`, the Potency result in experiment [1] was “inactive”.
Turning to `O=C(O)Cn1c(Cc2ccccc2)nc2ccccc21`, the Potency result in experiment [1] is “inactive”.
In the case of `Cc1ccc(C(=O)Nc2nnc(C3=COCCO3)o2)cc1C`, the Potency result in experiment [1] is “inactive”. Also, the result in experiment [12] was inactive.
Turning to `Cc1ccc(OCCCCc2c(C)n[nH]c2C)cc1`, in experiment [12], the molecule was classed as inactive.
For `COC(=O)CC1=NN(c2nc(C)cc(C)n2)C(=O)C1`, in [3], the Potency result is “inactive”. For the same molecule, the result in experiment [2] was inactive.
`COc1ccc(N=Nc2c(-c3ccc(OC)cc3)[nH]oc2=O)cc1`: the Potency result in [1] is “inactive”. Moreover, the call in experiment [2] was inactive.
Turning to `O=S(=O)(c1ccc(NC(=S)NN=C(C2CC2)C2CC2)cc1)N1CCOCC1`, the result in experiment [12] and in [13] was inactive.
In the case of `COc1ccc(C(=O)NC(=S)N2CCCCC2c2cccnc2)cc1OC` (stereo not given), the Potency entry in experiment [1] is “inactive”.
Turning to `C=C(C)CNC(=S)N/N=C/c1ccccc1OCC(=O)O`, the outcome in experiment [13] was inactive.
Take `CC(=O)NC1CCN(CC(=O)Nc2nccs2)CC1`: the molecule was classed as inactive in [13].
